Consider 36 molecules from the supplement of paper PMC12669032.

SMILES strings stand for the structures. A number with no mark means an inactive call.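 How the source made its calls: active = AUC reduced over 20% with Padj below 0.05 in at least 2 of 3 replicates; inactive = otherwise.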

In one test the test system is Roseburia intestinalis. Put plainly: growth AUC relative to DMSO control (median of replicates) (fraction); higher = more growth (less inhibition), active = hit call of the paper. The conditions noted are these: 20 µM; 24 h. The procedure, abridged: (§1)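 OD600 was recorded every hour for 24 h in anaerobic monocultures of gut bacteria kept at 37 °C in mGAM, seeded at OD600 0.05 and given 20 µM compound in 1% DMSO. The area under each growth curve was scaled to the plate median of solvent-only wells, or to row and column medians for the industrial chemical plate. Before this step, the minimum OD was set to 0. Reported values are medians of three biological replicates run on separate days.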

The next test deals with Streptococcus salivarius. Described as above. The following applies: 20 µM; 24 h. Summed up: as §1

With `CC(C)OC(=O)C(O)(c1ccc(Br)cc1)c1ccc(Br)cc1`, the “growth AUC” value is 1 in the test with Roseburia intestinalis and 0.962 with Streptococcus salivarius.
Consider `COC(=O)C(C)N(C(=O)c1ccco1)c1c(C)cccc1C` (configuration not stated), for which the figures for the “growth AUC” value in the test with Roseburia intestinalis and with Streptococcus salivarius were 0.97 and 0.942, respectively.
The corresponding values for `O=C(O)COc1ccccc1` are 0.995 and 0.994.
Taken in the same sequence, the figures for `Cc1cccc2sc3nncn3c12` were 0.976 and 1.02.
`CCNc1nc(NC(C)(C)C)nc(SC)n1`: the “growth AUC” value is 1.07 in the test on Roseburia intestinalis and 0.984 with Streptococcus salivarius.
For the molecule `CC1(C)C(C=C(Cl)Cl)C1C(=O)OCc1cccc(Oc2ccccc2)c1` (mixture of isomers), the “growth AUC” value in the test with Roseburia intestinalis was 0.921; in the test with Streptococcus salivarius it was 0.979.
The corresponding values for `CC(C)[C@@H](Nc1ccc(C(F)(F)F)cc1Cl)C(=O)OC(C#N)c1cccc(Oc2ccccc2)c1` (some centres not stated) are 0.961 and 1.01.
The corresponding values for `CCOP(=S)(OCC)Oc1cc(-c2ccccc2)on1` are 0.993 and 0.995.
In the case of `CCOP(=S)(OCC)Oc1ccc(Cl)cc1Cl`, the “growth AUC” value in the test on Roseburia intestinalis was 1.05; with Streptococcus salivarius, 1.04.
For `CCNC(=O)NC(=O)/C(C#N)=N/OC`, the “growth AUC” value is 1.16 in the test on Roseburia intestinalis and 0.949 in the test on Streptococcus salivarius.
Regarding `ClC1=C(Cl)C2(Cl)C3C4C=CC(C4)C3C1(Cl)C2(Cl)Cl` (configuration not stated), the entries for the “growth AUC” value in the test on Roseburia intestinalis and with Streptococcus salivarius were 0.987 and 0.995, respectively.
On to `CCOC(=O)c1ccccc1S(=O)(=O)NC(=O)Nc1nc(Cl)cc(OC)n1`, for which the entries for the “growth AUC” value with Roseburia intestinalis and in the test on Streptococcus salivarius were 1.01 and 0.972, respectively.
As to `C=CC(N)=O`, the “growth AUC” value with Roseburia intestinalis and in the test with Streptococcus salivarius was 1.01 in each case.
On to `CCCOP(=S)(OCCC)SCC(=O)N1CCCCC1C` (configuration not stated), for which the entries for the “growth AUC” value with Roseburia intestinalis and in the test with Streptococcus salivarius were 0.992 and 0.953, respectively.
In the case of `OCC(O)CCl` (configuration not stated), the “growth AUC” value was 1.02 with Roseburia intestinalis and 1 with Streptococcus salivarius.
In the case of `CCC(CC)Nc1c([N+](=O)[O-])cc(C)c(C)c1[N+](=O)[O-]`, the “growth AUC” value was 0.897 in the test with Roseburia intestinalis and 0.959 with Streptococcus salivarius.
With `CC1(C)C(C=C(Cl)Cl)C1C(=O)OC(C#N)c1ccc(F)c(Oc2ccccc2)c1` (mixture of isomers), the “growth AUC” value was 0.916 in the test with Roseburia intestinalis and 0.974 with Streptococcus salivarius.
For the molecule `CCSCCSP(=S)(OC)OC`, the results for the “growth AUC” value with Roseburia intestinalis and in the test on Streptococcus salivarius were 1.03 and 1.02, respectively.
For `N#Cc1c(Cl)cccc1Cl`, the “growth AUC” value in the test with Roseburia intestinalis is 1.07; in the test with Streptococcus salivarius, 0.951.
As for `CCCN(CCC)c1c([N+](=O)[O-])cc(C(F)(F)F)cc1[N+](=O)[O-]`, the “growth AUC” value was 1 in the test on Roseburia intestinalis and 1.04 with Streptococcus salivarius.
Consider `CCNc1nc(NC(C)C)[nH]c(=O)n1`, for which the “growth AUC” value in the test with Roseburia intestinalis is 1.04; with Streptococcus salivarius it was 1.02.
On to `C[C@@H](Oc1ccc(Cl)cc1Cl)C(=O)O`, for which the “growth AUC” value with Roseburia intestinalis was 0.927; in the test with Streptococcus salivarius it was 0.919.
Turning to `COc1c(Cl)ccc(Cl)c1Cl`, the “growth AUC” value in the test on Roseburia intestinalis was 1.01; in the test with Streptococcus salivarius, 0.952.
Taken in the same sequence, the figures for `c1ccc2c(c1)cc1ccc3cccc4ccc2c1c34` were 1.13 and 1.06.
Regarding `CCOP(=S)(OCC)Oc1ccc(=O)n(-c2ccccc2)n1`, the “growth AUC” value with Roseburia intestinalis was 0.988; with Streptococcus salivarius it was 0.983.
Regarding `COP(=O)(OC)OC(Br)C(Cl)(Cl)Br` (configuration not stated), the “growth AUC” value was 1.01 in the test on Roseburia intestinalis and 0.956 with Streptococcus salivarius.
Regarding `Clc1cc(Cl)c(Cl)c(Cl)c1`, the “growth AUC” value was 0.91 in the test on Roseburia intestinalis and 0.968 in the test with Streptococcus salivarius.
Turning to `COP(=S)(OC)Oc1ccc(S(C)(=O)=O)c(C)c1`, the “growth AUC” value in the test on Roseburia intestinalis is 0.985; in the test with Streptococcus salivarius it was 0.972.
The corresponding values for `CNc1cnn(-c2cccc(C(F)(F)F)c2)c(=O)c1Cl` are 1.03 and 0.976.
The corresponding values for `Oc1c(Br)cc(Br)cc1Br` are 1.08 and 0.959.
In the case of `CCCCCCCCn1sccc1=O`, the “growth AUC” value with Roseburia intestinalis was 0.449 (active); in the test with Streptococcus salivarius, 0.815.
Regarding `CCOP(=S)(OCC)SCCSCC`, the “growth AUC” value with Roseburia intestinalis is 1.02; in the test on Streptococcus salivarius, 1.01.
As to `CC(C)=CC1C(C(=O)OCc2coc(Cc3ccccc3)c2)C1(C)C` (configuration not stated), the “growth AUC” value in the test with Roseburia intestinalis was 0.921; in the test on Streptococcus salivarius, 0.99.
With `COc1cc(OC)nc(NC(=O)[N-]S(=O)(=O)c2ncccc2OCC(F)(F)F)n1.[Na+]`, the “growth AUC” value in the test on Roseburia intestinalis was 1.01; in the test on Streptococcus salivarius, 0.885.
In the case of `Cc1cc(Cl)ccc1N=CN(C)C.Cl`, the “growth AUC” value with Roseburia intestinalis was 0.994; in the test on Streptococcus salivarius, 0.99.
Take `Clc1ccc(C(c2ccc(Cl)cc2)C(Cl)Cl)cc1`: the results for the “growth AUC” value with Roseburia intestinalis and in the test on Streptococcus salivarius were 0.923 and 0.99, respectively.
